Data from PubChem BioAssay (Tox21).
Records with an inconclusive call do not appear. A call without a number means that no potency is given here. Values without a mark were called inactive. Active and inactive are the calls of the source. Calls follow the shape of the dose curve; as a rule, active = well fitted cell-killing curve with a large enough effect in the repeat runs; inconclusive = weak or mixed curves, or effect the other way; inactive = flat fitted curve, though single readings scatter.

Assay: qHTS RealTime-Glo MT Cell Viability Assay in HEK293 cells - 0 hour (AID 1224880); also: top concentration of the series differs between compounds; nearly all actives have a fitted effect of over 45% in size
Conditions: RealTime-Glo luminescence; series mostly up to 76.8 µM; activity change, negative = cytotoxicity: at the top concentration
Description: U.S. Tox21 Program National Center for Advancing Translational Sciences [NCATS] NIH Chemical Genomics Center [NCGC] U.S. Environmental Protection Agency [EPA] National Institutes of Environmental Health Sciences [NIEHS] National Toxicology Program [NTP] U.S. Food and Drug Administration [FDA] Tox21 Assay Overview: Measure of cell viability is critical in the cell-base assay. Analysis of cell viability is necessary for the characterization of cell responses to cytotoxic drugs and environmental stress. A RealTime-Glo MT Cell Viability Assay to monitor cell viability in real time of continues cell culture during 40 hours of compound treatment was used to screen Tox21 10K library compounds in Hek293 cells. The RealTime-Glo MT Cell Viability Assay is a nonlytic, homogeneous, bioluminescent method to measure cell viability in real time using a simple, plate-based method. The assay involves adding NanoLuc luciferase and a cell-permeant prosubstrate to cells in culture. Viable cells reduce the proprietary prosubstrate to generate a substrate for NanoLuc luciferase. This substrate diffuses from cells into the surrounding culture medium, where it is rapidly used by the NanoLuc Enzyme to produce a luminescent signal. The signal correlates with the number of viable cells, making the assay well suited for cytotoxicity studies.
Tox21 Assay Protocol Summary: The mixture of Hek293 cell suspension and reagents were dispensed at 600cells/6 ul/well in 1536-well tissue culture treated black solid bottom plates using a Multidrop dispenser. After the assay plates were incubated at a 37 C/5% CO2 incubator for 5 hours, 23 nL of compounds dissolved in DMSO, positive and negative controls was transferred to the assay plate by a pintool work station. The plates were incubated at 37 C for 40 hours. The luminescence intensity were measured at 0h, 8h, 16h, 24h, 32h and 40h time points using ViewLux plate reader during compound treatment.

Row | SMILES | Potency | activity change, negative = cytotoxicity
1 | O=C(O)CF | inactive | –
2 | Cl | inactive | –
3 | CCC(=O)Nc1ccc(Cl)c(Cl)c1 | inactive | –
4 | NN=C(N)N | inactive | –
5 | Nc1ncn[nH]1 | inactive | –
6 | CCC1(c2ccc(N)cc2)CCC(=O)NC1=O (stereo not given) | inactive | –
7 | COP(=S)(OC)Oc1ccc(Sc2ccc(OP(=S)(OC)OC)cc2)cc1 | inactive | –
8 | O=[N+]([O-])c1ccc(Cl)c([N+](=O)[O-])c1 | inactive | –
9 | CC1CC(=O)O1 (stereo not given) | inactive | –
10 | Nc1ccc([N+](=O)[O-])cc1N | inactive | –
11 | C=CC(Cl)CCl (stereo not given) | inactive | –
12 | CC(C)COC(=O)c1ccccc1C(=O)OCC(C)C | inactive | –
13 | OC(c1ccc(Cl)cc1)(c1cncnc1)c1ccccc1Cl (stereo not given) | – | -23.9%
14 | C[C@]12CCC(=O)C=C1CC[C@@H]1[C@@H]2CC[C@@]2(C)[C@H]1CC[C@]2(C)O | – | -21.8% [at 35.3 µM]
15 | CC1(C)C(C(=O)OC(C#N)c2cccc(Oc3ccccc3)c2)C1(C)C (stereo not given) | inactive | –
16 | CC(C)(O)C#N | inactive | –
17 | CC(C)(c1ccc(OCC2CO2)cc1)c1ccc(OCC2CO2)cc1 (stereo not given) | inactive | –
18 | COc1ccc(O)c(C(C)(C)C)c1 | inactive | –
19 | Oc1ccc(Cl)cc1Cl | inactive | –
20 | c1ccc(C2CO2)cc1 (stereo not given) | inactive | –

Row | SMILES | Potency | activity change, negative = cytotoxicity
21 | Nc1ccc2ccccc2c1 | inactive | –
22 | O=S(=O)(O)C(F)(F)C(F)(F)C(F)(F)C(F)(F)C(F)(F)C(F)(F)C(F)(F)C(F)(F)F | inactive | –
23 | Clc1cccc(C(Cl)(Cl)Cl)n1 | inactive | –
24 | O=C1Nc2ccc(Cl)cc2C(c2ccccc2)=NC1O (stereo not given) | inactive | –
25 | CC(C)(C#N)N=NC(C)(C)C#N | inactive | –
26 | COP(=O)(NC(C)=O)SC (stereo not given) | inactive | –
27 | CCNc1nc(Cl)nc(NC(C)(C)C#N)n1 | inactive | –
28 | ClC(Cl)(Cl)c1ccccc1 | inactive | –
29 | Clc1ccccc1-c1nnc(-c2ccccc2Cl)nn1 | inactive | –
30 | CCCCCCCCCC(CC)c1ccc(S(=O)(=O)O)cc1 (stereo not given) | inactive | –
31 | [CH3][Sn]([Cl])([Cl])[Cl] | inactive | –
32 | COP(=S)(OC)SCn1nnc2ccccc2c1=O | inactive | –
33 | CC(C)=CC1C(C(=O)OCc2cccc(Oc3ccccc3)c2)C1(C)C (stereo not given) | inactive | –
34 | S=c1[nH]c2ccccc2[nH]1 | inactive | –
35 | C[C@]12CC[C@H]3[C@@H](CCC4=CC(=O)CC[C@@H]43)[C@@H]1CC[C@@H]2O | inactive | –
36 | Oc1ccc(Cl)cc1Cc1ccccc1 | inactive | –
37 | CS(=O)(=O)NC(=O)c1cc(Oc2ccc(C(F)(F)F)cc2Cl)ccc1[N+](=O)[O-] | inactive | –
38 | CC(C)(c1ccccc1)c1ccc(O)c(C(C)(C)c2ccccc2)c1 | inactive | –
39 | CCCCC(C#N)(Cn1cncn1)c1ccc(Cl)cc1 (stereo not given) | inactive | –
40 | Cc1cccc(N=Nc2ccc(N(C)C)cc2)c1 | inactive | –
